# Assay results published in PubChem BioAssay (EPA / NIEHS).
# Inconclusive results are not listed. The source made the active and inactive calls. Rule for the calls, unless noted: active = hit-call score of the fitted dose curve at least 0.9, where 1 is the maximum; inconclusive = response in the unintended direction; inactive = score below 0.9.
# Tests used:
# [1] = target: human RAR-related Orphan Receptor gamma (RORg), RORC (gene 6097) (UniProt P51449); experiment: ATG_RORg_TRANS: Attagene TRANS-FACTORIAL HepG2 Assay for human RAR-related Orphan Receptor gamma (RORg) (AID 2283011)
# Procedure, shortened: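 HepG2 cells transiently transfected with GAL4-UAS reporter units and chimeric RORg-Gal4 construct; after 24 h chemical exposure, reporter mRNA measured by RT-PCR with fluorescent capillary electrophoresis, gain of signal fitted against DMSO.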
# [2] = target: Retinoic acid receptor RXR-alpha (Homo sapiens) (UniProt P19793); experiment: ATG_RXRa_TRANS: Attagene TRANS-FACTORIAL HepG2 Assay for human Retinoid X Receptor alpha (RXRa) (AID 2283012)
# Procedure, shortened: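 TRANS format reporting activity of exogenous RXRa-Gal4 chimera in transiently transfected HepG2, 24 h exposure. Reporter transcripts quantified by RT-PCR with capillary electrophoresis, with gain of signal scored relative to DMSO.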
# [3] = read-out: E-selectin (Homo sapiens) (UniProt P16581); experiment: BSK_3C_Eselectin: BioMAP Diversity Plus: 3C Assay for Eselectin Biomarker Activity (AID 2283015; active = hit-call score of the fitted dose curve at least 0.9, where 1 is the maximum; inactive = score below 0.9;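 for outcome: cell surface E-selectin protein quantified by ELISA 24 h after dosing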); conditions: primary human endothelial cells (HUVEC); actives raise or lower the signal
# Procedure, shortened: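 Primary human umbilical vein endothelial cells (3C system), read 24 h after compound addition; E-selectin measured by ELISA. Bidirectional curve fitting against DMSO baseline; cytotoxicity by parallel SRB total-protein staining.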
# [4] = read-out: Interleukin-1 alpha (IL1a), IL1A (gene 3552); experiment: BSK_BE3C_IL1a: BioMAP Diversity Plus: BE3C Assay for Interleukin-1 alpha (IL1a) Biomarker Activity (AID 2283016; active = hit-call score of the fitted dose curve at least 0.9, where 1 is the maximum; inactive = score below 0.9); conditions: primary human bronchial epithelial cells; actives raise or lower the signal
# Procedure, shortened: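 IL-1a measured by ELISA after 24 h treatment of human primary bronchial epithelial cells, with gain or loss of signal fitted versus DMSO. Parallel cultures stained with SRB gauge overt cytotoxicity.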
# [5] = read-out: Monocyte Chemoattractant Protein-1 (MCP1), CCL2 (gene 6347); experiment: BSK_4H_MCP1: BioMAP Diversity Plus: 4H Assay for Monocyte Chemoattractant Protein-1 (MCP1) Biomarker Activity (AID 2283018; active = hit-call score of the fitted dose curve at least 0.9, where 1 is the maximum; inactive = score below 0.9); conditions: primary human endothelial cells (HUVEC); actives raise or lower the signal
# Procedure, shortened: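 ELISA of MCP-1 (CCL2) 24 h after chemical dosing of HUVEC in the BioMAP 4H system. Gain or loss versus DMSO fitted; parallel SRB staining (560 nm) tracked overt cytotoxicity.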
# [6] = read-out: Human Leukocyte Antigen - DR isotype (HLADR), HLA-DRA (gene 3122); experiment: BSK_3C_HLADR: BioMAP Diversity Plus: 3C Assay for Human Leukocyte Antigen - DR isotype (HLADR) Biomarker Activity (AID 2283019; active = hit-call score of the fitted dose curve at least 0.9, where 1 is the maximum; inactive = score below 0.9;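 for outcome: ELISA of cell-surface HLA-DR on HUVEC 24 h after dosing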); conditions: primary human endothelial cells (HUVEC); actives raise or lower the signal
# Procedure, shortened: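 HUVEC monoculture, HLA-DR measured by ELISA 24 h after chemical dosing. Fitted bidirectionally against DMSO baseline; parallel SRB staining assessed cytotoxicity, with 3C proliferation read by SRB at 48 h.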
# [7] = read-out: Interleukin-8 (IL8), CXCL8 (gene 3576); experiment: BSK_3C_IL8: BioMAP Diversity Plus: 3C Assay for Interleukin-8 (IL8) Biomarker Activity (AID 2283020; active = hit-call score of the fitted dose curve at least 0.9, where 1 is the maximum; inactive = score below 0.9); conditions: primary human endothelial cells (HUVEC); actives raise or lower the signal
# Procedure, shortened: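 IL-8 was measured by ELISA in HUVEC cultures 24 h after chemical dosing, with gain or loss of signal fitted relative to DMSO. Parallel SRB total-protein staining tracked overt cytotoxicity.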
# [8] = read-out: Monokine induced gamma interferon (MIG), CXCL9 (gene 4283); experiment: BSK_3C_MIG: BioMAP Diversity Plus: 3C Assay for Monokine induced gamma interferon (MIG) Biomarker Activity (AID 2283021; active = hit-call score of the fitted dose curve at least 0.9, where 1 is the maximum; inactive = score below 0.9;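 for AC50: MIG protein level measured by immunoassay in the treated endothelial cultures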); conditions: primary human endothelial cells (HUVEC); actives raise or lower the signal
# Procedure, shortened: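 ELISA measurement of MIG in human umbilical vein endothelial cells 24 h after treatment. Cytotoxicity tracked by SRB staining in parallel cultures; gain or loss of signal fitted relative to DMSO.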
# [9] = BSK_3C_SRB: Viability Assessment in the BioMAP Diversity Plus: 3C Assay (AID 2283023; active = hit-call score of the fitted dose curve at least 0.9, where 1 is the maximum; inactive = score below 0.9;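 note: fitted both ways against DMSO so a hit may be signal rise or drop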); conditions: primary human endothelial cells (HUVEC)
# Procedure, shortened: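 Human umbilical vein endothelial cells in the 3C system, treated 24 h. Total protein measured by 0.1% sulforhodamine B staining after 10% TCA fixation, read at 560 nm; bidirectional fit versus DMSO.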
# [10] = read-out: Matrix Metallopeptidase 1 (MMP1), MMP1 (gene 4312); experiment: BSK_BE3C_MMP1: BioMAP Diversity Plus: BE3C Assay for Matrix Metallopeptidase 1 (MMP1) Biomarker Activity (AID 2283024; active = hit-call score of the fitted dose curve at least 0.9, where 1 is the maximum; inactive = score below 0.9); conditions: primary human bronchial epithelial cells; actives raise or lower the signal
# Procedure, shortened: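 ELISA measurement of MMP-1 after 24 h compound exposure of primary human bronchial epithelial cells. Changes in either direction fitted relative to DMSO; parallel SRB staining checked overt cytotoxicity.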
# [11] = read-out: Pselectin, SELP (gene 6403); experiment: BSK_4H_Pselectin: BioMAP Diversity Plus: 4H Assay for Pselectin Biomarker Activity (AID 2283026; active = hit-call score of the fitted dose curve at least 0.9, where 1 is the maximum; inactive = score below 0.9); conditions: primary human endothelial cells (HUVEC); actives raise or lower the signal
# Procedure, shortened: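 ELISA of surface P-selectin on HUVEC, 24 h after dosing, with parallel SRB staining (0.1% after 10% TCA fixation, 560 nm) for overt cytotoxicity. Activity fitted in both directions relative to DMSO.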
# [12] = BSK_BE3C_SRB: Viability Assessment in the BioMAP Diversity Plus: BE3C Assay (AID 2283028; active = hit-call score of the fitted dose curve at least 0.9, where 1 is the maximum; inactive = score below 0.9;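 for AC50: fitted both ways so AC50 may mark signal gain or loss versus DMSO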); conditions: primary human bronchial epithelial cells
# Procedure, shortened: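 Human bronchial epithelial primary cells in confluent culture, 24 h after chemical dosing; total protein by 0.1% SRB staining after 10% TCA fixation, read at 560 nm. Bidirectional fitting versus DMSO baseline.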
# [13] = read-out: Thrombomodulin, THBD (gene 7056); experiment: BSK_3C_Thrombomodulin: BioMAP Diversity Plus: 3C Assay for Thrombomodulin Biomarker Activity (AID 2283029; active = hit-call score of the fitted dose curve at least 0.9, where 1 is the maximum; inactive = score below 0.9); conditions: primary human endothelial cells (HUVEC); actives raise or lower the signal
# Procedure, shortened: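 ELISA measurement of thrombomodulin on HUVEC surface 24 h after chemical dosing; activity fitted in both directions relative to DMSO vehicle.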
# [14] = read-out: Urokinase-type plasminogen activator receptor (uPAR), PLAUR (gene 5329); experiment: BSK_4H_uPAR: BioMAP Diversity Plus: 4H Assay for Urokinase-type plasminogen activator receptor (uPAR) Biomarker Activity (AID 2283030; active = hit-call score of the fitted dose curve at least 0.9, where 1 is the maximum; inactive = score below 0.9); conditions: primary human endothelial cells (HUVEC); actives raise or lower the signal
# Procedure, shortened: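 Human umbilical vein endothelial cells in the 4H system, 24 h after chemical dosing. Cell-surface uPAR measured by ELISA, fitted in both directions versus DMSO; cytotoxicity checked by SRB total protein in parallel cultures.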
# [15] = target: human Retinoid X Receptor beta (RXRb), RXRB (gene 6257) (UniProt P28702); experiment: ATG_RXRb_TRANS: Attagene TRANS-FACTORIAL HepG2 Assay for human Retinoid X Receptor beta (RXRb) (AID 2283013)
# Procedure, shortened: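 Readout is reporter transcript induction after 24 h dosing. It is measured by RT-PCR of total RNA followed by fluorescent capillary electrophoresis. HepG2 liver cells carry transfected multiple reporter units driven by an exogenous RXRb-Gal4 fusion; activity is relative to DMSO.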
# [16] = BSK_3C_Vis: BioMAP Diversity Plus: 3C Assay for Morphology Visualization (AID 2283025; active = hit-call score of the fitted dose curve at least 0.9, where 1 is the maximum; inactive = score below 0.9;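 note: light microscopy image of cell morphology used as background control; fitted both ways so gain or loss versus DMSO counts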); conditions: primary human endothelial cells (HUVEC)
# Procedure, shortened: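 Light-microscopy visualization of HUVEC cultures at 24 h post-treatment, with DMSO as baseline for bidirectional fitting.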
# [17] = target: human Vitamin D Receptor (VDR), VDR (gene 7421) (UniProt P11473); experiment: ATG_VDR_TRANS: Attagene TRANS-FACTORIAL HepG2 Assay for human Vitamin D Receptor (VDR) (AID 2283022)
# Procedure, shortened: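 HepG2 cells were transiently transfected with GAL4-UAS reporter units and a chimeric VDR-Gal4 construct, then dosed for 24 hours. Reporter mRNA was quantified by RT-PCR, fluorescent labeling, HpaI digestion and capillary electrophoresis; gain of signal analysed vs DMSO.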
# [18] = target: human Thyroid Receptor alpha (THRa1), THRA (gene 7067) (UniProt P10827); experiment: ATG_THRa1_TRANS: Attagene TRANS-FACTORIAL HepG2 Assay for human Thyroid Receptor alpha (THRa1) (AID 2283014)
# Procedure, shortened: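 HepG2 cells transiently transfected with chimeric NR-Gal4 and GAL4-UAS reporter units, dosed 24 h. Reporter mRNA quantified by RT-PCR, fluorescent labeling, HpaI digestion and capillary electrophoresis; gain-of-signal fit versus DMSO.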
# Chain of Retinoic acid receptor RXR-alpha (Homo sapiens) (P19793 whole entry, looked up, the tested form may be a part): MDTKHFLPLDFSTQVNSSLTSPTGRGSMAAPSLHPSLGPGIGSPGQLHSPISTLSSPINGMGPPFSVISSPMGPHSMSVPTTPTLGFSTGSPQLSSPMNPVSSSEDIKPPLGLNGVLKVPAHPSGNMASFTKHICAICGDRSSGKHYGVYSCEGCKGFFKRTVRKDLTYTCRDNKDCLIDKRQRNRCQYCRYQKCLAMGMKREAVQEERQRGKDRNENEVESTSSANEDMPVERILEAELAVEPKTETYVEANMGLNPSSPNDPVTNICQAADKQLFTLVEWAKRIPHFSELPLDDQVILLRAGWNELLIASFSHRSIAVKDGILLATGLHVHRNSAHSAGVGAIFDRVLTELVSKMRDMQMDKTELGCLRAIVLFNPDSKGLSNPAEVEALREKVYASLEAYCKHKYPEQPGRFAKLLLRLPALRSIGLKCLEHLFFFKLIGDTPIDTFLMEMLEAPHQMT
# Chain of E-selectin (Homo sapiens) (P16581 whole entry, looked up): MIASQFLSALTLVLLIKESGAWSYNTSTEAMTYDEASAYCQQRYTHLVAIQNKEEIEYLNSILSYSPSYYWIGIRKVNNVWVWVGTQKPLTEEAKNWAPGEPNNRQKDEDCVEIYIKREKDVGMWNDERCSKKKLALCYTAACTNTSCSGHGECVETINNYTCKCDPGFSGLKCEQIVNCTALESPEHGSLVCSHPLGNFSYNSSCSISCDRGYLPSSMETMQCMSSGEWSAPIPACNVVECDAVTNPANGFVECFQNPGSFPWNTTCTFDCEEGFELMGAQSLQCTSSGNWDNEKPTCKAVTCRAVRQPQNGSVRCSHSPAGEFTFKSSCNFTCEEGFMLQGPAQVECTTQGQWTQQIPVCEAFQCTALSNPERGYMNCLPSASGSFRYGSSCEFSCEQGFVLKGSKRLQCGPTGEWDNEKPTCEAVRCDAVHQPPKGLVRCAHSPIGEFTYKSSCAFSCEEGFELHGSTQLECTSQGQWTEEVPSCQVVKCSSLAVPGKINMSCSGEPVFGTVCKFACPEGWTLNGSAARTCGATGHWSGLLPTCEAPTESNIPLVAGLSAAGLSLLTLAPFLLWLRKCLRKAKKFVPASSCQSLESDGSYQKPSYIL
# Chain of human Retinoid X Receptor beta (RXRb), RXRB (gene 6257) (P28702 whole entry, looked up, the tested form may be a part): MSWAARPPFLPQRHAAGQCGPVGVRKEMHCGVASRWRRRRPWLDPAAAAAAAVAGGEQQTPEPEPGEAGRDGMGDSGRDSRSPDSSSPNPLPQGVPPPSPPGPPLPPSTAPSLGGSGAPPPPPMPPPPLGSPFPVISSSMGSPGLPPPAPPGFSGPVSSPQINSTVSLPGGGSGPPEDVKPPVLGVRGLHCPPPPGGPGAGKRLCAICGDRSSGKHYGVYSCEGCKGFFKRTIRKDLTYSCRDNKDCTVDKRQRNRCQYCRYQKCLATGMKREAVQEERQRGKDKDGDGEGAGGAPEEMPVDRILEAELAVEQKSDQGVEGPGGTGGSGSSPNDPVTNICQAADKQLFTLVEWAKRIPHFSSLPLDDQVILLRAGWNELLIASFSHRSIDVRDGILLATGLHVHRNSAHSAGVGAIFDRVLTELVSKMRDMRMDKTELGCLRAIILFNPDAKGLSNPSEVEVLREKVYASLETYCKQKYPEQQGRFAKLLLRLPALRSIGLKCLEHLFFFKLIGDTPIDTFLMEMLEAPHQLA
# Chain of human RAR-related Orphan Receptor gamma (RORg), RORC (gene 6097) (P51449 whole entry, looked up, the tested form may be a part): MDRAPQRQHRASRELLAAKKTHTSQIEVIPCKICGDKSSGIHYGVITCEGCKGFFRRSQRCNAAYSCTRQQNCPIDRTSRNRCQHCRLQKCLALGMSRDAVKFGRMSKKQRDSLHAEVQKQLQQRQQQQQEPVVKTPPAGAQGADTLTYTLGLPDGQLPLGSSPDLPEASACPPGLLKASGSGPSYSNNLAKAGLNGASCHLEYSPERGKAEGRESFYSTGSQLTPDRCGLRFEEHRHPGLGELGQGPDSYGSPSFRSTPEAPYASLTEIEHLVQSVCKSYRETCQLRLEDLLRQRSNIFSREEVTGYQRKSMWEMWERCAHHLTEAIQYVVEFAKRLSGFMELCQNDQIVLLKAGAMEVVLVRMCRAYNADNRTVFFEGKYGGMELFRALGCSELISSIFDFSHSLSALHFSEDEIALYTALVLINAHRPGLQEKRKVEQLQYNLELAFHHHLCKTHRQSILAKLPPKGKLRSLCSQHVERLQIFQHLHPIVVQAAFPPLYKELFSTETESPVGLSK
# Chain of human Vitamin D Receptor (VDR), VDR (gene 7421) (P11473 whole entry, looked up, the tested form may be a part): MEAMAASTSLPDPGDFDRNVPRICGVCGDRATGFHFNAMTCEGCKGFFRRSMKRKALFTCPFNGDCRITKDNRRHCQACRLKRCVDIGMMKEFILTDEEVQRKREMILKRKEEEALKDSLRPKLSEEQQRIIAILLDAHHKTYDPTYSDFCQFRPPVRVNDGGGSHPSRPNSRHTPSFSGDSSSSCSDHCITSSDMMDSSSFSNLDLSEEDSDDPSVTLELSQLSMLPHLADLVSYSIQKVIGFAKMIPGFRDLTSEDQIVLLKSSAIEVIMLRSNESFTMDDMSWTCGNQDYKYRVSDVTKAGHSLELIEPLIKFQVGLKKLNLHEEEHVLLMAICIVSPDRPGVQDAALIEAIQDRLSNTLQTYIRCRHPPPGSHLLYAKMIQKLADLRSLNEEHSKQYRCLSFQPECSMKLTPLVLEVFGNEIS
# Chain of human Thyroid Receptor alpha (THRa1), THRA (gene 7067) (P10827 whole entry, looked up, the tested form may be a part): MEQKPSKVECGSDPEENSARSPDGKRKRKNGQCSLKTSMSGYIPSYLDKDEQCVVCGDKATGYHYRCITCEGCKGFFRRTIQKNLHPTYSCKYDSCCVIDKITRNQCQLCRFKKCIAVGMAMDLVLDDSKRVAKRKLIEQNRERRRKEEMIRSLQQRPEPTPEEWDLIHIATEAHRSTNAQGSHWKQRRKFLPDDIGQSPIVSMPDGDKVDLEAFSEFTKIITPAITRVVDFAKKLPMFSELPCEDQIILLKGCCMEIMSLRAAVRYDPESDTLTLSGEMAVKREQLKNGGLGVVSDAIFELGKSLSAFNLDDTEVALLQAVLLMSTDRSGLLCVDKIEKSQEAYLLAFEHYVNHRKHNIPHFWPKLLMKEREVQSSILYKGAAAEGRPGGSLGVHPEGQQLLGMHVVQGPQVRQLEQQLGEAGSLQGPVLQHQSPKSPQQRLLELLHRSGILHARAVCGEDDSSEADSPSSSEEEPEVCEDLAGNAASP
smiles,measurement,setting,value
CCCCCCC(CO)CCCC (stereo unspecified),outcome,[1],inactive
same,outcome,[2],inactive
same,outcome,[3],inactive
same,outcome,[4],inactive
same,outcome,[5],inactive
same,outcome,[6],inactive
same,outcome,[7],inactive
same,outcome,[8],inactive
same,outcome,[9],inactive
same,outcome,[10],inactive
same,outcome,[11],inactive
same,outcome,[12],inactive
same,outcome,[13],inactive
same,outcome,[14],inactive
CC(=O)C1(C)CC2=C(CCCC2(C)C)CC1C (stereo unspecified),outcome,[1],inactive
same,outcome,[2],inactive
same,AC50,[15],36.1 µM (active)
same,AC50,[4],20 µM (active)
same,AC50,[5],10.4 µM (active)
same,AC50,[6],10.4 µM (active)
same,AC50,[7],5.52 µM (active)
same,AC50,[8],20 µM (active)
same,AC50,[9],8.86 µM (active)
same,AC50,[10],27.5 µM (active)
same,AC50,[16],8.8 µM (active)
same,AC50,[11],5.95 µM (active)
same,AC50,[12],27.1 µM (active)
same,outcome,[13],inactive
same,AC50,[14],5.19 µM (active)
CC1C2CC(CC2C2CCCC(O)C2)C1(C)C (stereo unspecified),outcome,[1],inactive
same,outcome,[2],inactive
same,outcome,[17],inactive
Cc1c(C2(c3cc(Br)c(O)c(Br)c3C)OS(=O)(=O)c3ccccc32)cc(Br)c(O)c1Br,outcome,[1],inactive
same,outcome,[2],inactive
same,outcome,[18],inactive
same,outcome,[17],inactive
Nc1ccc(Cl)c([N+](=O)[O-])c1,outcome,[1],inactive
same,outcome,[2],inactive
same,outcome,[17],inactive
Cc1ccc(OC(=O)c2ccccc2O)cc1,outcome,[1],inactive
same,outcome,[2],inactive
same,outcome,[18],inactive
same,outcome,[17],inactive
COC(=O)c1cccnc1,outcome,[1],inactive
same,outcome,[2],inactive
same,outcome,[18],inactive
CCCCCCCC(=O)OCCCCCC,outcome,[1],inactive
same,outcome,[2],inactive
same,outcome,[15],inactive
same,outcome,[17],inactive
CCCCOCC,outcome,[1],inactive
same,outcome,[2],inactive
same,outcome,[17],inactive
ON=C1CCCCC1,outcome,[1],inactive
same,outcome,[2],inactive
same,outcome,[15],inactive
same,outcome,[17],inactive
O=C(O)c1cc(C(=O)O)cc([N+](=O)[O-])c1,outcome,[1],inactive
same,outcome,[2],inactive
same,outcome,[18],inactive
same,outcome,[17],inactive
O=P(O)(O)O,outcome,[1],inactive
same,outcome,[15],inactive
CCCCC(CC)COC(=O)c1ccc(O)cc1 (stereo unspecified),outcome,[1],inactive
same,outcome,[2],inactive
same,AC50,[15],33.4 µM (active)
same,outcome,[17],inactive
CCN(CCC#N)c1ccc(N=Nc2ccc([N+](=O)[O-])cc2)cc1,outcome,[1],inactive
same,outcome,[2],inactive
same,outcome,[17],inactive
CCOC(=O)CCc1ccccc1,outcome,[1],inactive
same,outcome,[2],inactive
same,outcome,[15],inactive
same,outcome,[17],inactive
CCC(C)c1cc([N+](=O)[O-])cc([N+](=O)[O-])c1OC(=O)OC(C)C (stereo unspecified),outcome,[1],inactive
same,AC50,[2],32.6 µM (active)
same,outcome,[18],inactive
same,AC50,[3],17.9 µM (active)
same,AC50,[4],25.4 µM (active)
same,AC50,[5],5.06 µM (active)
same,AC50,[6],9.38 µM (active)
same,AC50,[7],34.1 µM (active)
same,AC50,[8],33.2 µM (active)
same,outcome,[17],inactive
same,AC50,[9],14.1 µM (active)
same,AC50,[10],35.1 µM (active)
same,AC50,[16],12 µM (active)
same,AC50,[11],9.75 µM (active)
same,AC50,[12],29.4 µM (active)
same,AC50,[13],20 µM (active)
same,AC50,[14],13 µM (active)
